Bcl-xL primary: Bcl-xL (human) inhibition; Q07817; GST-Bcl-xL / FITC-Bim BH3 peptide fluorescence polarization; inhibition, % at 10.9 µM; actives 0.7% (n = 320,000); AID 2129;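 active = inhibition above the mean of all tested compounds plus 3 SD, cutoff set per campaign, cut at about 30% in these data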;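 also: 0% = DMSO wells and 100% = unlabeled Bim-BH3 peptide competitor; inhibitors lower millipolarization by displacing the labeled peptide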
EBV gp42 block: inhibitors of Epstein-Barr virus glycoprotein 42; Q1HVG2; Fluorescence polarization binding assay, mP read-out; inhibition, % (tested at 21.74 µM); actives 0.42% (n = 220,000); in the data active = inhibition above about 50%
E coli Lon inh: E. coli protease La inhibition | inhibition, % at 7.94 µM | actives 0.42% (n = 360,000) | AID 602123 | P0A9M0 | purified E. coli Lon protease, fluorescence polarization; in the data active = inhibition above about 13%, passing the limit was not always enough;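 also: 0% = enzyme with probe and DMSO and 100% = no enzyme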
GLD-1 RNA inh: GLD-1-TGE RNA interaction inhibition (C. elegans) | purified GLD-1 + fluorescein TGE RNA, fluorescence polarization | actives 0.44% (n = 320,000) | inhibition, % at 5.96 µM | Q17339;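 active = percent inhibition above a per-plate cutoff, the plate mean of test compounds plus 3 SD, cut at about 30% in these data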;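 also: 0% = DMSO wells with GLD-1 and probe and 100% = wells lacking GLD-1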
MEX-5 binding: C. elegans MEX-5 TCR-2 RNA binding activity | Q9XUB2 | activity score (negative = inhibition of binding), % at 10 µM | actives 0.38% (n = 300,000) | MEX-5/FITC-TCR2 RNA binding, fluorescence polarization; active compounds read low;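 active = inhibition past about -25% in most replicates, and total fluorescence under double the plate's negative control median, limit read from the data; inconclusive = replicates evenly split on the limit, or fluorescence at least double controls; inactive = too little inhibition in most replicates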;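 also: 0% = DMSO and -100% = 5 µM competing unlabeled TCR2 RNA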
MCL1 BIM primary: disrupts human MCL1 binding to BIM-BH3 peptide | Q07820 | actives 0.68% (n = 320,000) | GST-MCL1 / FITC-Bim-BH3 fluorescence polarization | inhibition, % at 10.9 µM;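 active = inhibition above the mean inhibition of all tested compounds plus 3 SD, set per campaign, cut at about 40% in these data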;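 also: 0% = DMSO wells and 100% = unlabeled Bim-BH3 peptide control; higher means more loss of mP so more displacement of Bim peptide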
BCLXL inh confirm: counter-screen for MCL1 inhibitors: confirmation of human Bcl-xL inhibitors. shares compounds with MCL1 BIM primary. GST-Bcl-xL / FITC-Bim BH3 peptide FP binding. inhibition, % at 10.9 µM. actives 54% (n = 1,700). AID 2166;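 active = inhibition above a cutoff equal to the mean inhibition of all tested compounds plus 3 SD, cut at about 30% in these data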;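 also: 0% = DMSO wells and 100% = unlabeled Bim BH3 control peptide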
MCL1 BIM confirm: MCL1-BIM-BH3 interaction inhibition, confirmation. shares compounds with MCL1 BIM primary. GST-MCL1 / FITC-Bim-BH3 fluorescence polarization. inhibition, % at 10.9 µM. actives 61% (n = 1,700). AID 2168;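 active = inhibition above the average of all tested compounds plus 3 SD, cut at about 40% in these data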;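 also: 0% = DMSO wells and 100% = unlabeled Bim-BH3 control peptide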
* = called active by the depositor; ! = a repeat was not active. Most compounds without a hit are left out; they make up all but 1.5% or so of the library.

CCn1c(O)c(/C=N/N=C/c2ccccc2)c2ccc(C3=NNC(=O)CC3)cc21 was read as Bcl-xL primary 49*, EBV gp42 block 60*, E coli Lon inh -79, GLD-1 RNA inh -30, MEX-5 binding -12, MCL1 BIM primary 90*, BCLXL inh confirm 96* and MCL1 BIM confirm 109*.
`Cc1ccccc1-n1c(SCc2c(C)noc2C)nnc1-c1ccncc1` gave Bcl-xL primary -3, EBV gp42 block -16, E coli Lon inh 4, GLD-1 RNA inh 0, MEX-5 binding 3 and MCL1 BIM primary -12.
Cc1ccc(CNC(=O)CC(C)S(=O)(=O)c2ccc3c(c2)NC(=O)CS3)o1 (stereo not drawn) was read as Bcl-xL primary 85*, E coli Lon inh -32, GLD-1 RNA inh 46*, MEX-5 binding -17, MCL1 BIM primary 86*, BCLXL inh confirm 8 and MCL1 BIM confirm -9.
COC(=O)c1cc(NC(=O)c2cccc(C(F)(F)F)c2)c(=O)oc1C was read as Bcl-xL primary -4, EBV gp42 block -2, E coli Lon inh -4, GLD-1 RNA inh 3, MEX-5 binding 1 and MCL1 BIM primary 0.
Screening Nc1ccc(N2CCCCCC2)cc1 returned Bcl-xL primary 27, EBV gp42 block -13, GLD-1 RNA inh 21, MCL1 BIM primary 42*, BCLXL inh confirm 38* and MCL1 BIM confirm 57*.
CN(CCC#N)C(=O)COC(=O)c1c2c(nc3ccccc13)/C(=C/c1ccco1)CC2 was read as Bcl-xL primary 44*, EBV gp42 block 95*, E coli Lon inh -11, GLD-1 RNA inh -23, MEX-5 binding -24, MCL1 BIM primary 67*, BCLXL inh confirm 40* and MCL1 BIM confirm 48*.
COc1ccc(Br)cc1-c1noc(-c2ccncc2)n1 was read as Bcl-xL primary 2, EBV gp42 block -19, E coli Lon inh -7, GLD-1 RNA inh -1, MEX-5 binding -1, MCL1 BIM primary 66*, BCLXL inh confirm 7 and MCL1 BIM confirm -1.
CC1=CC2=C(OC1N(C)C)c1cccc3cccc(c13)C2=O (stereo not drawn) was read as Bcl-xL primary 122*, EBV gp42 block 49, E coli Lon inh 64*, GLD-1 RNA inh 110*, MEX-5 binding -22, MCL1 BIM primary 143*, BCLXL inh confirm 36* and MCL1 BIM confirm 39.
`CC(=O)c1sc(NC(=O)C(C)Oc2ccc3c(C)cc(=O)oc3c2)nc1C` (stereo not drawn) gave Bcl-xL primary 3, E coli Lon inh 4, GLD-1 RNA inh 4, MEX-5 binding 2 and MCL1 BIM primary 0.
`O=C(O)c1cc(-c2ccco2)nc2ccc(Br)cc12` gave Bcl-xL primary 96*!, EBV gp42 block 2, E coli Lon inh -2, GLD-1 RNA inh 68*!, MEX-5 binding -17, MCL1 BIM primary 141*!, BCLXL inh confirm 45* and MCL1 BIM confirm 89*.
Screening Cc1ccc(C)c(NC(=O)CCC(=O)N2CCOc3ccccc32)c1 returned Bcl-xL primary 2, E coli Lon inh -1, GLD-1 RNA inh 7, MEX-5 binding 2 and MCL1 BIM primary 3.
CCCC(=Nc1ccccc1)C1=C(O)C(C(=O)OC)C(C)(C)CC1=O (stereo not drawn) was read as Bcl-xL primary 1, EBV gp42 block -9, E coli Lon inh -7, GLD-1 RNA inh -1, MEX-5 binding 0 and MCL1 BIM primary -5.
Screening CNC(=O)Nc1ccc2nc(C)oc2c1 returned Bcl-xL primary 6, EBV gp42 block 1, E coli Lon inh 13, GLD-1 RNA inh 2, MEX-5 binding 1 and MCL1 BIM primary 9.
`CC1(C)Oc2ccc(C(=O)NC3CCCC3)cc2N(CC(=O)NC2CCCCC2)C1=O` gave Bcl-xL primary 4, EBV gp42 block -3, E coli Lon inh -9, GLD-1 RNA inh 6, MEX-5 binding -3, MCL1 BIM primary 54*, BCLXL inh confirm 25 and MCL1 BIM confirm 34.
Screening O=C(O)c1ccc(-c2ccc(/C=c3/sc4nc5ccccc5n4c3=O)o2)cc1Cl returned Bcl-xL primary 14, E coli Lon inh -28, GLD-1 RNA inh -7, MEX-5 binding -19, MCL1 BIM primary 40*, BCLXL inh confirm -13 and MCL1 BIM confirm -21.
For O=C(c1ccncc1)N1CCN(S(=O)(=O)c2ccccc2F)CC1 the results were E coli Lon inh 8 and GLD-1 RNA inh -1.
`Cc1cc(F)ccc1C(O)c1ncc(-c2ccc3ccccc3c2)[nH]1` (stereo not drawn) gave E coli Lon inh -5.
For O=C(CNC(=O)C12CC3CC(CC(C3)C1)C2)NCc1ccccc1 the results were Bcl-xL primary -1, E coli Lon inh 4, GLD-1 RNA inh 7, MEX-5 binding -1 and MCL1 BIM primary -5.
`CN(CC(=O)Nc1ccccc1Cl)C(=O)c1ccc(-c2cccc(C(F)(F)F)c2)o1` gave Bcl-xL primary 0, E coli Lon inh 1, GLD-1 RNA inh 9, MEX-5 binding -3 and MCL1 BIM primary 0.
For CCOC(=O)c1c(-c2ccc3ccccc3c2)csc1NC(=O)CCCC(=O)O the results were E coli Lon inh -9.
For c1ccc(Nc2c(-c3ccco3)nc3ccccn23)cc1 the results were Bcl-xL primary 7, EBV gp42 block -12, E coli Lon inh 4, GLD-1 RNA inh -4, MEX-5 binding 0 and MCL1 BIM primary 6.
COc1ccc(NC(=O)CN(C)C(=O)c2cc3c(s2)CCC3)cc1 was read as Bcl-xL primary 3, E coli Lon inh 11, GLD-1 RNA inh 6, MEX-5 binding 2, MCL1 BIM primary 74*, BCLXL inh confirm -1 and MCL1 BIM confirm 71*.
`Cc1ccc(-c2cc(C(=O)NCc3ccco3)c3ccccc3n2)o1` gave Bcl-xL primary 20, EBV gp42 block 22, E coli Lon inh -8, GLD-1 RNA inh 22, MEX-5 binding 0, MCL1 BIM primary 51*, BCLXL inh confirm 30* and MCL1 BIM confirm 58*.
NS(=O)(=O)c1ccc(N=Nc2c[nH]c(=O)c(O)c2)cc1 was read as Bcl-xL primary 130*, EBV gp42 block -9, E coli Lon inh 23, GLD-1 RNA inh 39*, MEX-5 binding -89*, MCL1 BIM primary 163*, BCLXL inh confirm 169* and MCL1 BIM confirm 195*.
For COc1ccc(S(=O)(=O)NC2CC2)cc1-n1cnnn1 the results were Bcl-xL primary 4, EBV gp42 block -15, E coli Lon inh -5, GLD-1 RNA inh -2, MEX-5 binding 2 and MCL1 BIM primary -3.
Screening O=C(O)c1ccc(Nc2nc3ccc(Cl)cc3[nH]2)cc1 returned Bcl-xL primary -3, E coli Lon inh -1, GLD-1 RNA inh -4, MEX-5 binding -2 and MCL1 BIM primary -6.

High-throughput results from PubChem BioAssay.
